The supplement of paper PMC13380429

System: Vero E6 infected with SARS-CoV-2
Assay: inhibition of SARS-CoV-2 cytopathic effect; higher = more antiviral protection, active = above 15
Details: 48 h

Measured: inhibition of SARS-CoV-2 cytopathic effect

Cc1nc(-c2cccnc2)sc1C(=O)Nc1ccccc1-c1cn2c(CN3CCOCC3)csc2n1
inactive: 1 nM -1.3% | 8.33 nM 1.11% | 100 nM 1.74% | 833.33 nM 0.18% | 10000 nM -2.05%

NP(N)(=O)NC(=O)c1ccc(F)cc1 [flurofamide]
inactive: 1 nM 3.53% | 8.33 nM -1.42% | 100 nM -1.3% | 833.33 nM 0.9% | 10000 nM 5.62%

CCC[N+]12[C@H](O)[C@@H](CC)[C@@H]3C[C@H]1[C@@H]1N(C)c4ccccc4[C@]14C[C@H]2[C@@H]3[C@H]4O [neo-gilurytmal]
inactive: 1 nM -1.96% | 8.33 nM -1.28% | 100 nM 0.64% | 833.33 nM 1.4% | 10000 nM -3.83%

O=C1NC(=O)/C(=C/c2ccc3nccc(-c4ccncc4)c3c2)S1
inactive: 1 nM -0.58% | 8.33 nM -1.8% | 100 nM 1.55% | 833.33 nM 2.78% | 10000 nM -1.1%

CCc1ccc(C(=O)C(C)CN2CCCCC2)cc1 (stereo not given) [eperisone]
inactive: 1 nM 0.14% | 8.33 nM 2.24% | 100 nM 3.36% | 833.33 nM 4.7% | 10000 nM 2.77%

CC(=O)N(CC(O)CO)c1c(I)c(C(=O)NCC(O)CO)c(I)c(C(=O)NCC(O)CO)c1I (stereo not given) [iohexol]
inactive: 1 nM -1.99% | 8.33 nM -0.81% | 100 nM -1.68% | 833.33 nM -0.74% | 10000 nM 2.67%

C/C=C1/[C@H](O[C@@H]2O[C@H](CO)[C@@H](O)[C@H](O)[C@H]2O)OC=C(C(=O)OC)[C@H]1CC(=O)OCCc1ccc(O)c(O)c1 [oleuropein]
inactive: 1 nM 0.9% | 8.33 nM -0.2% | 100 nM -0.09% | 833.33 nM 0.43% | 10000 nM 0.52%

COc1ccc(C(=O)c2c(C)n(CCN3CCOCC3)c3ccccc23)cc1 [pravadoline]
inactive: 1 nM 3.43% | 8.33 nM 2.8% | 100 nM -0.1% | 833.33 nM -1.26% | 10000 nM -0.15%

CC(=O)[C@H]1CC[C@H]2[C@@H]3CC[C@H]4C[C@](C)(O)CC[C@]4(C)[C@H]3CC[C@]12C [ganaxolone]
inactive: 1 nM -0.23% | 8.33 nM 4.47% | 100 nM 1.85% | 833.33 nM 0.7% | 10000 nM 0.84%

O=C(NC1CCOCC1)c1ccc(-c2cc(-c3c[nH]nc3-c3ccccn3)ccn2)cc1
inactive: 1 nM 1% | 8.33 nM 0.61% | 100 nM 0.23% | 833.33 nM 4.34% | 10000 nM 3.89%

C#C[C@]1(O)CC[C@H]2[C@@H]3CCc4cc(OC)ccc4[C@H]3CC[C@@]21C [mestranol]
inactive: 1 nM 0.06% | 8.33 nM 0.82% | 100 nM 0.83% | 833.33 nM 0.76% | 10000 nM -0.67%

C[C@@H]1NC(=O)[C@@H](N)CNC(=O)[C@H](C2CCNC(=N)N2)NC(=O)/C(=C/NC(N)=O)NC(=O)[C@H](CNC(=O)CC(N)CCCN)NC1=O.N=C1NCC[C@H]([C@@H]2NC(=O)/C(=C/NC(N)=O)NC(=O)[C@H](CNC(=O)C[C@@H](N)CCCN)NC(=O)[C@H](CO)NC(=O)[C@@H](N)CNC2=O)N1 [capreomycin]
inactive: 1 nM 0.56% | 8.33 nM -0.28% | 100 nM -1.08% | 833.33 nM 0.24% | 10000 nM 2.53%

COc1cc(OC2CCN(C)CC2)ccc1Nc1ncc2c(n1)n(C1CCCC1)c(=O)n2C
inactive: 1 nM 1.63% | 8.33 nM 2.01% | 100 nM -2.6% | 833.33 nM 0.1% | 10000 nM 11.1%

CC(C)(C(=O)O)c1ccc(C(=O)CCCN2CCC(OC(c3ccccc3)c3ccccc3)CC2)cc1 [carebastine]
inactive: 1 nM -2.83% | 8.33 nM -1.16% | 100 nM -0.91% | 833.33 nM -2.56% | 10000 nM -0.56%

O=C(c1ccccn1)c1cnn2c(-c3ccncc3)ccnc12 [ocinaplon]
inactive: 1 nM 0.32% | 8.33 nM -1.43% | 100 nM -0.52% | 833.33 nM -3.04% | 10000 nM -0.62%

CC[C@@H](C)N(C)C(=O)c1cc2ccccc2c(-c2ccccc2Cl)n1
inactive: 1 nM -0.84% | 8.33 nM 0.72% | 100 nM -0.6% | 833.33 nM 2.81% | 10000 nM 2.78%

CO[C@H]1/C=C/O[C@@]2(C)Oc3c(C)c(O)c4c(O)c(c(/C=N/N=C/N5CCCCC5)c(O)c4c3C2=O)NC(=O)/C(C)=C\C=C\[C@H](C)[C@H](O)[C@@H](C)[C@@H](O)[C@@H](C)[C@H](OC(C)=O)[C@@H]1C
inactive: 1 nM 5.27% | 8.33 nM 5.73% | 100 nM 6.01% | 833.33 nM 4.61% | 10000 nM 3.27%
